KCNQ2 block = rat KCNQ2 potassium channel inhibitors, primary screen, cell-based, CHO-K1, FluxOR thallium flux, B-score; Potassium voltage-gated channel subfamily KQT member 2 (Rattus norvegicus), O88943; 20 min; hits give low values; B-score at 10 µM; hit rate 1.1% among 310,000; AID 2156, 2009;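 active means fluorescence ratio B-score at most minus 3 library SDs, with starting brightness B-score within 2 library SDs, cut at about -5.5 in these data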
KCNQ2 pot = potentiators of rat KCNQ2 potassium channel. CHO-K1 KCNQ2, FluxOR thallium flux fluorescence; hits give high values. B-score at 10 µM. AID 2239, 2010. hit rate 0.54% among 310,000;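 active means fluorescence ratio B-score at least 3 SD of library B-scores, with initial fluorescence B-score within 3 of them, cut at about 5.3 in these data; same plate scores as AID 2156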;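 further: B-score of peak minus minimum over baseline fluorescence ratio after K+ and Tl+ stimulus; positive B-score means potentiation of KCNQ2 with more thallium influx and brighter signal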
* = called active by the depositor; i = inactive; · = not tested or not shown. This is a sample that favours compounds with a hit; in the whole collection about 1.6% have one here.

SMILES	KCNQ2 block	KCNQ2 pot
CN(C(=O)c1ccc(COc2ccccc2Br)o1)c1ccccc1	-6.19*	-6.19
COc1cc(/C=N/n2c(C)nc3ccccc3c2=O)cc(OC)c1O	i	·
O=C(COc1ccc(Br)cc1)N1CCc2ccccc2C1	-6.52*	-6.52
CCCN(CC1CC1)C(=O)CSc1ncnc2sc(C)c(C)c12	-6.31*	-6.31
Cc1ccc(-c2c(C(=O)N/N=C/C3CC=CCC3)nnn2-c2nonc2N)cc1 (stereo not drawn)	i	0.63
C#CCN(C)CC/C=C1\c2ccccc2CSc2ccccc21	-5.99*	-5.99
CC1(C)c2[nH]c3ccccc3c2C[C@@H]2C(=O)N(c3ccc(F)cc3F)C(=O)N21	i	1.9
CCN1CCN(C(=O)CN(CC)S(=O)(=O)c2ccc3ccccc3c2)CC1	i	0.48
Cc1ccc(Cn2c(O)c(N=O)c3ccccc32)cc1	-6.71*	-6.71
CCOCCCn1c(C)nc2c(c1=O)c1nc3ccccc3nc1n2-c1ccc(C)cc1	i	·
Cn1nnc2c[n+](CC(=O)c3ccc(Cl)cc3)cc(Br)c21	-6.1*	-6.1
COc1ccc(CCNC(=O)CSc2nc3ncccc3[nH]2)c(OC)c1	i	·
CCOc1ccc(NC(C)c2cc(Cl)ccc2O)cc1 (stereo not drawn)	i	4.52
NNC(=O)c1ccc(COc2ccc3ccccc3c2)o1	i	1.23
COc1ccccc1CC(=O)Nc1cccc2ccccc12	i	·
O=S(=O)(c1ccccc1)N(CC1CO1)c1cc(Cl)ccc1Cl (stereo not drawn)	i	0.52
CCn1ccc(C(=O)Nc2ncc(C)s2)n1	i	0.21
Cc1nn(C(C)(C)C)c(OC(=O)C2CCCC2)c1S(=O)(=O)c1ccccc1	-5.96*	-5.96
CC(NC=O)c1nc2ccccc2n1CCc1ccccc1 (stereo not drawn)	i	·
O=C(/C=C/c1ccc(-c2ccccc2[N+](=O)[O-])o1)c1ccc(F)cc1	i	·
COC(=O)c1ccc2c(c1)C(C)(C)C(/C=C/c1ccc(O)cc1)=[N+]2C	i	·
Clc1cc(Cl)cc(CSc2nnc(-c3sccc3-n3cccc3)o2)c1	-5.89*	-5.89
O=C(CSc1nc2ccccc2n1Cc1ccccc1)N/N=C/c1ccccc1C(=O)O	i	0.51
CC(=O)OC[C@H]1O[C@@H](n2ncc(=O)[nH]c2=O)[C@H](OC(C)=O)[C@@H]1OC(C)=O	i	0.09
Cc1cccc(/C=C/c2onc(C)c2S(=O)(=O)N2CCC(C(=O)N3CCCCCC3)CC2)c1	-5.99*	-5.99
SMILES	KCNQ2 block	KCNQ2 pot
Clc1ccccc1Cn1c(/C=C/c2ccco2)nc2ccccc21	-7.05*	-7.05
CN(C)CCNc1ncnc2c1sc1nc(N3CCCC3)c3c(c12)CC(C)(C)OC3	i	4.81
Cc1ccc(C)c(-c2cc(C(=O)Nc3nccs3)c3ccccc3n2)c1	i	·
CC(=O)c1ccc(NC(=O)COC(=O)c2ccccc2Nc2ccccc2)cc1	i	·
CCCCS(=O)(=O)/C=C\C=C/S(=O)(=O)CCCC	i	6.71*
Cn1c(CC(=O)Nc2ccccc2)nnc1SCC(=O)NC1CCCC1	i	·
CCCCN(S(=O)(=O)c1ccccc1)S(=O)(=O)c1ccccc1	-6.03*	-6.03
Cc1ccccc1Nc1nc(N)nc(COC(=O)C2CCCCC2)n1	i	7.68*
O=C(/C=C/c1ccc(-c2ccccc2[N+](=O)[O-])o1)c1ccc(Br)cc1	-7.22*	-7.22
CC(C)c1ccc(OCc2ccc(C(=O)N3CCN(c4ccccn4)CC3)cc2)cc1	-7.5*	-7.5
CC(C)Cn1c(N)c(C(=O)COC(=O)/C=C/c2ccccc2)c(=O)n(C)c1=O	i	1.04
N#Cc1c(N2CCN(C(=O)c3ccco3)CC2)nc(-c2ccccc2)c2c1CCCC2	-5.63*	-5.63
CC(=O)Nc1ccccc1OCC(=O)NCCC1=CCCCC1	i	1.32
Cc1nc(-c2ccc([N+](=O)[O-])cc2)nc2[nH]ccc(=O)c12	i	·
Cc1cc(-c2ccccc2)n2nc(N)nc2n1	i	0.48
COCC1CCCCN1Cc1cn[nH]c1-c1ccc2cc(OC)ccc2c1 (stereo not drawn)	i	·
O=C(c1cccn2c(=O)c3ccc(Cl)cc3nc12)N1CCN(Cc2ccc3c(c2)OCO3)CC1	-5.85*	-5.85
CC1(C)Cc2cccc(OCC(=O)NCCOc3ccccc3)c2O1	i	·
COCCN1C(=O)N[C@@H](c2cccs2)C(C(C)=O)=C1C	i	0.88
COc1cc(C(=O)NC(=S)Nc2ccccc2N2CCCC2)cc(OC)c1OC	i	·
COc1ccc(NC(=O)C2CCCN(S(=O)(=O)c3ccc4c(c3)oc(=O)n4C)C2)c(OC)c1 (stereo not drawn)	i	·

Screens deposited in PubChem BioAssay by Johns Hopkins Ion Channel Center.
